An excerpt weighted towards active compounds, which were near 9.9% of everything screened.
Tau fibril FP = blocks human tau fibril formation measured by polarization; P10636; K18 P301L tau heparin fibrillization, Alexa594 FP, 6 h; Potency, µM (series often up to 57.7 µM), usual class: inhibitors; actives 0.39% (n = 280,000); AID 1468; active = well fitted curve in the direction sought with a large enough effect; inconclusive = small, poorly fitted or top-dose-only effect, or another doubt; inactive = no such curve, though single readings can be large; an effect the other way counts as inactive or inconclusive; also: nearly all actives have a fitted effect of over 55% in size
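Quantitative HTS format: compounds meet 15 uM recombinant K18 P301L tau and Alexa 594-tau tracer in 100 mM sodium acetate pH 7; 20 uM heparin triggers fibrillization at 37 C over 6 hr; FP gives the signal.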
HPGD inh = blocks human HPGD enzyme activity. P15428. purified HPGD, NADH fluorescence kinetic, PGE2 substrate. Potency, µM, actives largely listed as inhibitors. actives 4.3% (n = 150,000). AID 894
Target sequence (P15428 whole entry, looked up): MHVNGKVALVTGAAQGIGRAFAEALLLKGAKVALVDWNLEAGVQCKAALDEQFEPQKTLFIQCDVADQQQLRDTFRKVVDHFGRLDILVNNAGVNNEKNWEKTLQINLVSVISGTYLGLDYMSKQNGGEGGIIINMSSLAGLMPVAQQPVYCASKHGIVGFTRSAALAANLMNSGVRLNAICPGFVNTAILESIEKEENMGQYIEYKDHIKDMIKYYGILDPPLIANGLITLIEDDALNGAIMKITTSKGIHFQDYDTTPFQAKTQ
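NADH formation kinetics: reaction with 30 uM PGE2 and 1 mM NAD+ (final), 20 nM enzyme, Tris-HCl pH 8 with Tween 20, after 15 min compound preincubation at room temperature. Fluorescence change, last versus first of five reads.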
Tau fluor cs = counter-screen for tau fibril formation inhibitors; tau K18 P301L Alexa594 fluorescence, heparin fibrillization; Potency, µM (titrated, usually from 57.7 µM); actives 0.93% (n = 280,000); active = well fitted curve in the direction sought with a large enough effect; inconclusive = small, poorly fitted or top-dose-only effect, or another doubt; inactive = no such curve, though single readings can be large; an effect the other way counts as inactive or inconclusive; also: nearly all actives have a fitted effect of over 55% in size
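Human tau K18 P301L (15 uM unlabeled, 0.24 uM Alexa 594-labeled) in 100 mM sodium acetate pH 7 with 20 uM heparin, 6 hr at 37 C. ThT 30 uM added, 1 hr ambient; Alexa 594 FP and total fluorescence read at 555/632 nm.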
ALDH1A1 inh = ALDH1A1 (human) enzyme inhibition; P00352; Purified ALDH1A1, NADH fluorescence, propionaldehyde substrate; Potency, µM (titrated, usually from 75.3 µM), actives largely listed as inhibitors; actives 7.3% (n = 220,000); AID 1030
Target sequence (P00352 whole entry, looked up): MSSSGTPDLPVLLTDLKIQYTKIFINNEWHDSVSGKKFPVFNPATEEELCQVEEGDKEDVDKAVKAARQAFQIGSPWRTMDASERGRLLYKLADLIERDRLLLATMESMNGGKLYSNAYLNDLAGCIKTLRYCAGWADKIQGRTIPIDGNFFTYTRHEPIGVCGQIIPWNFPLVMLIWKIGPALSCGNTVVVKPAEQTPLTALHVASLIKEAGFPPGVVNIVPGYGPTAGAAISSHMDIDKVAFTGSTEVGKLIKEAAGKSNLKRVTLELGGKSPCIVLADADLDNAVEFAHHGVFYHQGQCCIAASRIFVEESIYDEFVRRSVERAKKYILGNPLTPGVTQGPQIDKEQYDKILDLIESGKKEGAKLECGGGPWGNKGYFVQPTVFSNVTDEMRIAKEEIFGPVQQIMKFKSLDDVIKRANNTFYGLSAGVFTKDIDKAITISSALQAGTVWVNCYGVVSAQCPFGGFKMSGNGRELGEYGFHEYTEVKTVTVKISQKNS
Tau ThT inhib = blocks human tau fibril formation measured by thioflavin T; actives 2.1% (n = 270,000); recombinant tau K18 P301L (four-repeat tau fragment), heparin-induced fibrillization, ThT fluorescence; Potency, µM (titrated, usually from 57.4 µM), usual class: inhibitors; active = well fitted curve in the direction sought with a large enough effect; inconclusive = small, poorly fitted or top-dose-only effect, or another doubt; inactive = no such curve, though single readings can be large; an effect the other way counts as inactive or inconclusive; also: nearly all actives have a fitted effect of over 55% in size
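Heparin-induced (20 uM) aggregation of recombinant human K18 P301L tau, 15 uM unlabeled with 0.24 uM labeled, pH 7 acetate buffer, 6 hr at 37 C with compound. Fibrils quantified by 30 uM ThT fluorescence after 1 hr ambient incubation.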
KDM4E inh = JMJD2E (human) inhibition; Potency, µM (top dose mostly 57.1 µM), usual class: inhibitors; JMJD2E catalytic domain, FDH-coupled NADH fluorescence (FDH is formaldehyde dehydrogenase); actives 1.6% (n = 230,000); also: nearly all actives have a fitted effect of over 50% in size
Of the large screens only hits and unclear results are named; the others gave an inactive call; [ ] = dose if it differs, or a comment. Unless noted, calls follow the shape of the dose curve; as a rule, active = well fitted inhibition curve with a large enough effect (not every such curve was filed as active); inconclusive = small, poorly fitted or top-dose-only effect, or another doubt; inactive = no such curve, though single readings can be large or run the other way.

CC1CCCC(C)N1c1nnc(N)s1 (centres undefined)	HPGD inh 28µM
Cc1cc(C)c(S(C)(=O)=O)c(NN)n1	ALDH1A1 inh inconclusive, Tau ThT inhib inconclusive, KDM4E inh inconclusive (no result: HPGD inh)
Cc1scc(C(=O)N/N=C/c2ccc(Cl)s2)c1C	none
O=[N+]([O-])/C(=C\Nc1ccccc1Cl)S(=O)(=O)c1ccccc1	HPGD inh 32µM
O=C(CNCC1CCCO1)Nc1ccc(N2CCCCCC2)cc1 (centres undefined)	ALDH1A1 inh 16µM, Tau ThT inhib inconclusive
Cc1ccc2[nH]c(O)c(N=Nc3nc4ccccc4s3)c2c1	Tau fluor cs inconclusive (no result: HPGD inh, ALDH1A1 inh, Tau ThT inhib)
CCOc1ccccc1NC(=O)N1c2ccccc2Sc2ccccc21	Tau ThT inhib inconclusive (no result: HPGD inh, ALDH1A1 inh, KDM4E inh)
CCN(C(=O)c1ccc(Cl)c([N+](=O)[O-])c1)c1ccccc1	ALDH1A1 inh 13µM (no result: HPGD inh)
Oc1ccccc1-c1cc(-c2ccco2)[nH]n1	HPGD inh inconclusive, Tau fluor cs inconclusive, ALDH1A1 inh 14µM, KDM4E inh inconclusive
O=C(O)CCC(=O)Nc1ccc(N2CCCCCC2)cc1	ALDH1A1 inh 11µM, KDM4E inh inconclusive
c1ccc(-c2nnc(CSc3ccc4c(c3)OCCO4)o2)cc1	none (no result: HPGD inh)
Cc1ccc(CSc2nnc(-c3ccncc3)o2)c(C)c1	Tau ThT inhib inconclusive (no result: HPGD inh)
O=C(O)c1ccc(N2C(=O)CC(N3CCC(c4nc5ccccc5[nH]4)CC3)C2=O)cc1 (centres undefined)	ALDH1A1 inh 32µM (no result: HPGD inh)
CC(C)Cn1c(SCC(=O)N2CCN(S(=O)(=O)c3ccccc3)CC2)nc2ccccc21	ALDH1A1 inh 13µM
CCc1cc2c(nc1CC)CCN(CC/C(C)=N/O[C@@H](C)CN1CCCCc3nc(C)c(C)cc31)C2	none (no result: HPGD inh, KDM4E inh)
O=C(OCC(=O)N1CCN(c2ccccc2)CC1)c1ccc2ccccc2n1	ALDH1A1 inh 8.9µM, Tau ThT inhib inconclusive
O=C(CSc1nc2ccccc2[nH]1)c1ccc2c(c1)OCO2	ALDH1A1 inh 28µM
CCOCCc1nnc(NC(=O)C(=O)c2cc(C)n(-c3cccc(C)c3)c2C)s1	none (no result: HPGD inh, ALDH1A1 inh, KDM4E inh)
CC(C(=O)NC1CCCc2ccccc21)N1CCN(c2ccc(F)cc2)CC1 (centres undefined)	none (no result: HPGD inh)
CN(Cc1ccncc1)C1CC(=O)N(c2ccc(F)cc2)C1=O (centres undefined)	ALDH1A1 inh 18µM (no result: HPGD inh)
COc1cccc(OCc2nnc(SCC(=O)NCc3ccco3)n2CCc2ccccc2)c1	ALDH1A1 inh 22µM, Tau ThT inhib inconclusive
C[C@@H](c1ccccc1)N1C(=O)[C@H]2[C@H]3[C@H](O)[C@H](O)C/C(=N/NC(=O)OCc4ccccc4)[C@H]3CC[C@@H]2C1=O	none (no result: HPGD inh, KDM4E inh)
CSc1nc2ccc(NS(=O)(=O)c3ccc(Cl)s3)cc2s1	HPGD inh 25µM, Tau fluor cs inconclusive, ALDH1A1 inh 40µM, Tau ThT inhib inconclusive
CC1CCC(C(C)C)C2=C1C(C#N)(C#N)C(C#N)(C#N)C(c1ccccc1)N2 (centres undefined)	Tau fluor cs inconclusive, ALDH1A1 inh 10µM, Tau ThT inhib 22.4µM, KDM4E inh inconclusive
c1ccc(CCc2nn3c(Cc4ccccc4)nnc3s2)cc1	HPGD inh 11µM, ALDH1A1 inh 8.9µM
NC(=O)/N=C(\N)NC(=O)c1ccccc1	none (no result: Tau fibril FP, Tau fluor cs, Tau ThT inhib, KDM4E inh)
COC(=O)C(C)Sc1n[nH]c(=S)s1 (centres undefined)	HPGD inh 25µM, ALDH1A1 inh 20µM, KDM4E inh inconclusive
CCOc1ccc(NC(=O)c2ccc3c(c2)CCN3S(=O)(=O)CC)cc1	none (no result: HPGD inh, ALDH1A1 inh, KDM4E inh)
Cc1cccc(C2NC(=O)c3c(sc(C)c3C)N2)c1O (centres undefined)	HPGD inh inconclusive, ALDH1A1 inh inconclusive, Tau ThT inhib 16µM
COc1cc2c(cc1OC)n(CC(=O)c1cc(C)ccc1C)c(=O)n1nc(CCn3nc(C)cc3C)nc21	none (no result: HPGD inh, ALDH1A1 inh, KDM4E inh)
COc1cccc(NC=C2C(=O)OC3(CCCCC3)OC2=O)c1	ALDH1A1 inh 1.58µM
CCCCNC(=O)C1CCC(Cn2c(=O)c3sccc3n(CC(=O)N3CCCC3)c2=O)CC1 (centres undefined)	Tau ThT inhib inconclusive (no result: HPGD inh, ALDH1A1 inh, KDM4E inh)
COC(=O)N/N=C/c1ccc(-c2ccc(C)c(Cl)c2)o1	HPGD inh 14.1µM, Tau ThT inhib inconclusive, KDM4E inh inconclusive
N#CC(Nc1ccccc1)c1ccccc1OCc1ccccc1 (centres undefined)	ALDH1A1 inh 18µM
CCOc1cc(/C=N/Nc2cccc(C(=O)O)c2)ccc1OC(=O)c1ccccc1	Tau fluor cs inconclusive, ALDH1A1 inh 40µM, Tau ThT inhib inconclusive (no result: HPGD inh)
O=C1NC(=S)SC1=C1CCCC1	Tau fibril FP inconclusive, HPGD inh 35µM, ALDH1A1 inh inconclusive, Tau ThT inhib inconclusive
CN1C=CC=C/C1=C1\SC(=S)N(CC(=O)O)C1=O	ALDH1A1 inh inconclusive, Tau ThT inhib inconclusive, KDM4E inh inconclusive (no result: HPGD inh)
CCCCCCn1c(Br)nc2c1c(=O)n(C)c(=O)n2C	none (no result: HPGD inh)
CCOc1ccc(/C=N/NC(=S)NC2CC3CCC2C3)cc1 (centres undefined)	ALDH1A1 inh inconclusive, Tau ThT inhib inconclusive (no result: HPGD inh)
Cc1cc(C)c(-n2c(SCc3nc4ccccc4s3)n[nH]c2=O)c(C)c1	none (no result: HPGD inh, ALDH1A1 inh, Tau ThT inhib)
Cc1ccccc1CSc1nc2c(c(=O)[nH]1)CCCC2	HPGD inh 3.98µM
Cc1cc2nc(SCC(=O)N(C)C)c3c(c2cc1C)CCCC3	Tau ThT inhib inconclusive
CCN(c1cc(C)cc(C)c1)S(=O)(=O)c1nnc(NC(=O)c2ccccc2C)s1	none (no result: HPGD inh, ALDH1A1 inh, KDM4E inh)
S=c1nccc(-c2ccc(Cl)cc2)[nH]1	Tau fibril FP inconclusive, Tau ThT inhib inconclusive (no result: HPGD inh)
Cc1c(N2C(=O)/C(=C3/C(=O)N(C)c4ccccc43)SC2=S)c(=O)n(-c2ccccc2)n1C	Tau ThT inhib inconclusive
CCOC(=O)/C=C(\C)Sc1cc(O)c2ccccc2c1O	Tau fibril FP 4.5µM, Tau fluor cs inconclusive, Tau ThT inhib 1.8µM, KDM4E inh 3.5µM (no result: HPGD inh, ALDH1A1 inh)
Cc1cccc(NC(=S)NNC(=O)COc2ccc(Cl)cc2Cl)c1	HPGD inh inconclusive, Tau fluor cs inconclusive, ALDH1A1 inh 6.31µM, Tau ThT inhib inconclusive
c1ccc(N2CCOCCOCCOCCOCC2)cc1	none (no result: HPGD inh, ALDH1A1 inh)
CCOC(=O)N1CCN(C(=O)CSc2nc3c(cnn3-c3ccccc3)c(=O)[nH]2)CC1	ALDH1A1 inh 11.2µM
O=C(NCc1ccco1)C(c1cccs1)N(Cc1ccccc1)C(=O)Cn1nnc2ccccc21 (centres undefined)	none
COc1cccc(CN2CCC(C(=O)N3CCN(c4ccccc4F)CC3)CC2)c1OC	none
O=C(CN1CCN(c2ccc(O)cc2)CC1)Nc1ccc(SC(F)F)cc1	ALDH1A1 inh 8.9µM, Tau ThT inhib inconclusive, KDM4E inh inconclusive
